Measurements taken from PubChem BioAssay (NCI).
About 79,000 compounds went through this panel and 15% of them were active in at least one assay; those are over-represented in the sample as a whole. Unmarked numbers belong to inactive results. Calls of active or inactive are those of the source. No stated cut-off is given here; in the data, active means growth inhibition above about 70%; inactive means the rest.

Experiments:
[1] = NCI Yeast Anticancer Drug Screen. Data for the rad50 strain (AID 155);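 further: 0% = growth of vehicle-only cultures of the same strain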; conditions: S. cerevisiae rad50 strain growth inhibition; at 50.0 µM; hits give high values
Procedure, shortened: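 Cells are treated with compound, grown, and their growth is then scored against vehicle-only cultures of the same repair-deficient yeast strain.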

[2] = NCI Yeast Anticancer Drug Screen. Data for the mec2-1 strain (AID 157); conditions: S. cerevisiae mec2-1 strain, at 50.0 µM, hits give high values
Procedure, shortened: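 Growth inhibition is read against vehicle-treated controls after compound exposure of the mec2-1 yeast strain, which is defective in DNA damage repair or cell cycle control.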

[3] = NCI Yeast Anticancer Drug Screen. Data for the sgs1 mgt1 strain (AID 161);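 further: 0% = growth of cultures given vehicle only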; conditions: S. cerevisiae sgs1 mgt1 strain, at 50.0 µM, hits give high values
Procedure, shortened: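 Growth of a repair-deficient yeast mutant was monitored after compound treatment and expressed as inhibition relative to vehicle-treated cultures.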

[4] = NCI Yeast Anticancer Drug Screen. Data for the cln2 rad14 strain (AID 165);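 further: 0% = growth equal to vehicle treated cultures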; conditions: S. cerevisiae cln2 rad14 strain, at 50.0 µM, hits give high values
Procedure, shortened: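 Growth inhibition, relative to vehicle-treated controls, is the read-out. The test organism is a yeast strain with defined genetic alterations, cln2 rad14.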

[5] = NCI Yeast Anticancer Drug Screen. Data for the bub3 strain (AID 167); conditions: S. cerevisiae bub3 mutant strain, at 50.0 µM, hits give high values
Procedure, shortened: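 Part of a panel of yeast mutants defective in DNA damage repair or cell cycle regulation. Each strain is grown with compound, and inhibition is calculated relative to solvent-treated cultures.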

[6] = NCI Yeast Anticancer Drug Screen. Data for the mlh1 rad18 strain (AID 175); conditions: S. cerevisiae mlh1 rad18 strain growth inhibition; at 50.0 µM; hits give high values
Procedure, shortened: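 Cells of a genetically altered yeast strain, deficient in DNA damage repair, were treated with compound. Their growth was then compared with that of vehicle-treated cultures to give inhibition.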

SMILES | growth inhibition [1] | growth inhibition [2] | growth inhibition [3] | growth inhibition [4] | growth inhibition [5] | growth inhibition [6]
CCOC(=O)C(N=Nc1ccc(S(N)(=O)=O)cc1)C(C)=O (stereo unspecified) | -0.9% | -15.1% | -12.7% | -4.25% | -13.2% | 16.1%
O=c1[nH]c(-c2ccncc2)nnc1-c1ccc(Cl)cc1 | -4.4% | -8.1% | -11.5% | -26.9% | 2.15% | -14.1%
CN1C(=O)N(C)C(=O)C(C)(NS(=O)(=O)c2ccc(NC(=O)CCC(=O)O)cc2)C1=O | 17.6% | 11.6% | 12.2% | 16.1% | 0.95% | 24.3%
O=C(O)CSc1n[nH]c(-c2ccccc2)n1 | -14.2% | -4.3% | -7.5% | 2.55% | 2.3% | -9.35%
O=C(O)CCC1(c2ccccc2)CCCCC1 | 6.1% | 13.9% | 11.6% | 10.2% | 47.7% | -0.9%
COc1ccc(CCCCC(=O)O)cc1 | -12.1% | -3.4% | -0.65% | -2.7% | -7.55% | -9.1%
Nc1c(C(=O)Nc2cccc3c2C(=O)c2ccccc2C3=O)ccc2c1C(=O)c1ccccc1C2=O | 35.1% | 10.1% | 43.3% | 26.7% | 2.75% | 24%
CC(=O)OC1CCC2(C)C3C/C(=N\O)C4(C)C(C(C)OC(C)=O)CCC4C3CCC2(C)C1 (stereo unspecified) | 95.3% (active) | 96.7% (active) | 96% (active) | 91.8% (active) | 93.2% (active) | 95.9% (active)
CCOC(=O)C(Cc1cn(C(C)=O)c2ccccc12)P(=O)(OCC)OCC (stereo unspecified) | -12.7% | -21.6% | -15.2% | -1.15% | 1.05% | -27%
CSc1nc2c(c(=O)n1C)N=C(c1ccccc1)[C@H](C(CC(=O)c1ccccc1)c1ccccc1)C(c1ccccc1)N2 (stereo partly specified) | 46.6% | 43.9% | 41.1% | 24.2% | 14.6% | 11.8%
O=C(O)CCC(=O)Nc1cccc(C(F)(F)F)c1 | -5.9% | 3.4% | -3.15% | -0.55% | 15.2% | 4.3%
c1ccc(C2SCCCS2)cc1 | 33.2% | 5.25% | 17.8% | 18.4% | -4.5% | 18.4%
CCOC(=O)C(=N\Nc1cc(C)cc(C)c1)/C(C)=N\NC(N)=S | 25.1% | 38.8% | 20.1% | 57.5% | 58.5% | 45.6%
CCOC(=O)c1cc2c([N+](=O)[O-])cccc2[nH]1 | 18.4% | -5.9% | -2.2% | -35.5% | 6.45% | 13.7%
N#CCCBr | 23.9% | 0.15% | 7.45% | -22.6% | 15.7% | 31.1%
O=C(CC[n+]1ccccc1)NCCCCCCNC(=O)CC[n+]1ccccc1 | -17.9% | -31.9% | -23.5% | 7.5% | -17.4% | -21.9%
O=C1N(Cc2ccccc2)[C@H]2CS(=O)(=O)C[C@@H]2N1Cc1ccccc1 | 0.9% | 4.1% | 8.75% | -10% | 0.85% | 12.7%
CCC(/C=C/c1ccccc1)=N\NC(=O)c1ccc(Cl)cc1 | 16.2% | 5.5% | 7.5% | 1.7% | 19.9% | 7.95%
O=C(OCCCl)C1CC2C=CC1C2 (stereo unspecified) | -4.5% | -10.1% | 3.85% | 8.25% | -7.2% | -3.4%
Cc1c(C)n(COCCO)c2ncnc(N)c12 | -14.2% | -37.1% | -23.6% | 13.8% | -12.6% | -39%
CC1(C)OC2C3COc4nc5c(N)ncnc5n4C(O3)C2O1 (stereo unspecified) | -6% | -5.2% | -8.85% | -5.05% | -8.1% | -9.9%

SMILES | growth inhibition [1] | growth inhibition [2] | growth inhibition [3] | growth inhibition [4] | growth inhibition [5] | growth inhibition [6]
COc1cccc(C(=O)O)c1[N+](=O)[O-] | -19.1% | -26.6% | -24% | -46.1% | -6.05% | -1%
ClC/C=C/COC1CCCCO1 (stereo unspecified) | 6.8% | -8.55% | -8.5% | -13.8% | -7.6% | -8.9%
C=C(C)[C@@H]1CC[C@@H]2C(=CC[C@]3(C)C([C@H](C)CC/C=C(/C)C(=O)O)CC[C@@]23C)[C@@]1(C)CCC(=O)O (stereo partly specified) | 15.6% | -4.95% | -0.85% | 14.4% | 4.05% | -63.2%
CCOC(=O)Cc1[nH]c(C(=O)OCC)c(CC(=O)OCC)c1C(=O)OCC | 6.3% | 8.45% | 8.3% | -4.2% | 0.1% | 15.7%
O=C1C=CC(=O)C2CC=CCC12 (stereo unspecified) | 24.2% | 50.4% | 1.7% | -6.15% | 4.55% | 26.1%
CC(C)=CCC1=C(OCC(=O)O)C(=O)c2ccccc2C1=O | 30.9% | 1.45% | 12.8% | -2.7% | 20.1% | 23.1%
O=C(Nn1c(-c2ccccc2)nc2ccccc2c1=O)c1ccc([N+](=O)[O-])cc1 | -1.9% | 14.6% | 4.6% | -1% | 17.2% | 13.9%
Nc1ccc(S(=O)(=O)Nc2cnc3c(Cl)cccc3n2)cc1 | -11% | 4.2% | 10.9% | -39.5% | 32.2% | -0.6%
CCC(C)(O)P(=O)(O)O (stereo unspecified) | 5.15% | 7.1% | 0.35% | -30.4% | 0.85% | 7.6%
CCOC(=O)CNC(=O)C(Cc1ccccc1)NC(=O)c1ccccc1[N+](=O)[O-] (stereo unspecified) | 22.8% | 14.3% | 16% | 15.8% | -1.25% | 15.8%
CCOC(=O)N(C)C(=C(F)F)C(F)(F)F | 9.1% | -0.1% | 10.8% | 33.6% | 12.4% | -26.1%
O=C(Nc1ccccc1)c1cccn1-c1ccccc1 | 2.7% | -13.1% | 12.1% | 13.5% | -19% | -2.95%
CC=C(c1ccc(OC)cc1)c1ccc(OC)cc1 | 0.9% | -9.95% | 5% | -46.9% | 2.55% | -4.5%
Cc1ccc(N=Nc2ccc(C)cc2NC(=O)c2ccc(Cl)c(Cl)c2)cc1 | -9.6% | -11.2% | -12% | -13.1% | 7.8% | -20.4%
NC(=O)SCC(=O)Nc1ccccc1O | 14.6% | -27.4% | 2.25% | 0.05% | 0.85% | -9.5%
NC(=S)c1ccc(N=Cc2ccccn2)cc1 | -0.25% | -0.35% | -1.7% | -12.3% | 3.1% | -8%
O=C(Nn1cnc2ccccc2c1=O)c1ccc(NC(=S)Nc2ccccc2)cc1 | 63.5% | -16.4% | 52.7% | -27.8% | -1.45% | 7.5%
COc1ccc(C)cc1NC(=S)NC(=O)C(C)Oc1ccccc1 (stereo unspecified) | 11.8% | 46.5% | 59.5% | -27% | 28.6% | 32.9%
O=c1nc(OCCO)c([N+](=O)[O-])c(C(Cl)(Cl)Cl)[nH]1 | 61.4% | 89.5% (active) | 81.7% (active) | 36.4% | 80.5% (active) | 92.3% (active)
O=C(O)c1ccc(OCCOc2ccccc2)c(Cl)c1 | 31% | 74.8% (active) | 61.3% | 40.2% | 63.6% | 61%
